Molecules are shown by their SMILES. Several values for one entry are separate records, joined by “and”; a condition that tells them apart may be missing. Identical values can stand only once. ± gives the uncertainty stated by the source.

In general, cell viability refers to a read-out of living cells in per cent, often relative to untreated cells.
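Further: viable cell number estimated from Alamar Blue fluorescence read at 560/90, part of a single-dose primary screen of an FDA-approved drug library.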

The assay has as its system U87. Kind of assay: cell viability relative to vehicle control; higher = less growth inhibition (less active). Conditions: 10 µM; 72 h.
On to `O=c1c2ccccc2[se]n1-c1ccccc1`, for which the cell viability was 107 ± 1.6%. For the compound `C[C@]12Cc3c[nH]nc3C[C@@H]1CC[C@@H]1[C@@H]2CC[C@@]2(C)[C@H]1CC[C@]2(C)O` [Stanozolol], the cell viability came out at 107 ± 2.4%. Then `OC1CCCCC1N1CCC(c2ccccc2)CC1` (stereo not given), with 95 ± 2.2%.

Consider `CN1C(=O)COc2c(C(=O)NC3CN4CCC3CC4)cc(Cl)cc21` (stereo not given) [Azasetron], for which the cell viability is 103 ± 1.1%.

Turning to `CC(C)CC(N(C)C)C1(c2ccc(Cl)cc2)CCC1` (stereo not given) [Sibutramine], the cell viability is 111.8 ± 0.39%. In the case of `C[C@]12CCC(=O)C=C1CC[C@@H]1[C@@H]2CC[C@@]2(C)[C@H]1CC[C@]2(C)O` [Methyltestosterone], the cell viability was found to be 66.4 ± 2.3%.

In the case of `Cc1nnc2n1-c1ccc(Cl)cc1C(c1ccccc1)=NC2` [Alprazolam], the cell viability is 89.23 ± 0.4%. With `CN1CC[C@]23CCCC[C@H]2[C@H]1Cc1ccc(O)cc13`, the cell viability turned out to be 101.4 ± 0.14%.

For `c1cncc([C@@H]2CCCN2)c1` [Nornicotine], the cell viability worked out at 111 ± 3.4%.

On to `COc1cccc(C2(O)CCCCC2CN(C)C)c1` (stereo not given) [Tramadol], for which the cell viability was 102 ± 2.1%.

Take `CC[C@@H](C(N)=O)N1CCCC1=O`: the cell viability amounted to 110 ± 12%. Regarding `NC(=O)OCCCc1ccccc1`, the cell viability is 104 ± 1.9%.

With `NCCc1ccccn1`, the cell viability is 104 ± 1.4%. On to `CNC1=Nc2ccc(Cl)cc2C(c2ccccc2)=[N+]([O-])C1`, for which the cell viability was 104 ± 1.7%.

Take `C#CCN(C)[C@H](C)Cc1ccccc1` [Selegiline]: the cell viability amounted to 103 ± 1.2%. Regarding `CC(NC(C)(C)C)C(=O)c1cccc(Cl)c1` (stereo not given), the cell viability is 105% and 107%. Then `NC(=O)C[S+]([O-])C(c1ccccc1)c1ccccc1` (stereo not given) [Modafinil], with 107 ± 1.4%; and `C[C@]12CC[C@H]3[C@@H](CCC4=CC(=O)CC[C@@]43C)[C@@H]1CC[C@@H]2O` [Testosterone], with 107 ± 1.6%.

Consider `N=C(NCc1ccc(Cl)cc1)SCCCc1c[nH]cn1` [Clobenpropit], for which the cell viability is 102 ± 1.4%.

As for `CCCN1C[C@H](CSC)C[C@@H]2c3cccc4[nH]cc(c34)C[C@H]21` [Pergolide], the cell viability came out at 109.4 ± 1%.

For the origin of these results see the supplement of paper PMC3898565.
